# According to the supplement of paper PMC11417369:
# ± gives the standard deviation of the averaged measurements. In all, about 25,000 sequences were measured (“ln(normalized median fluorescence intensity)”: median about 8.6, highest 2% from about 10 on). The sample as a whole holds a higher share of the highest values than the screen did.
# System: PfAP2-EXP AP2 domain (GST-tagged)
# Assay: gcPBM binding intensity (ln(normalized median fluorescence intensity)); higher = stronger DNA binding
# Outline: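 Alexa488 anti-GST antibody, scanned at 488 nm, detected GST-tagged P. falciparum DNA-binding domains that had been expressed in E. coli and incubated for 1 h on an Agilent 4 × 180k array. The array carried primer-extended double-stranded 36-bp intergenic genomic probes and negative controls. Binding intensity is the highest Masliner-normalised natural-log median intensity across replicate spots of either orientation of each probe.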
row,Sequence,gcPBM binding intensity (ln)
1,AAAATAATAAATAAATGTACATATATATATATATAT [XGTACX_site3078],10.2 ± 0.47
2,TGAAAAATGTAATGCTCACACATATATATATATATA [CACACA_site5213],10.2 ± 0.32
3,ATGTGTGTATTTTATAGTACAGTTACAAGCATTTTT [XGTACX_site6351],8.57 ± 0.35
4,AAGAACAAACAAAATAGTACAATATATATATATATA [XGTACX_site4258],10 ± 0.28
5,TCTTAAAATATATAGGTGCAAAAAAAAAAAAAAAAA,8.31 ± 0.13
6,AAAAAAAAAAAAAATACACACATATATATATATATA [CACACA_site85],10.1 ± 0.34
7,ATAATATATGAAAGTGGTACACAAAGGAAAATAAAA [XGTACX_site333],9.14 ± 0.57
8,TAATTTCTTTAGGGGGTGCTTTTATAGTTTTTATTA,10.4 ± 0.54
9,ATATATATATATATATGTACATATTATTCTCATTGT [XGTACX_site6259],9.88 ± 0.28
10,TTTTTTTTTTTTAATACACACATATATATATTTATT [CACACA_site3994],8.38 ± 0.42
11,AAAAAAAAAAAATATACACACACATATATATATATA [CACACA_site9123],10 ± 0.45
12,TATTTCATATGAAGAAGTACTATTAATAATTTCCTT [XGTACX_site6587],8.3 ± 0.28
13,TTTTTTTTGTAGAATTGTACTTATAAAATATATATA [XGTACX_site2116],8.19 ± 0.34
14,TGCATATACGCAAGCACACATATATATATATATATA [CACACA_site1069],10.2 ± 0.51
15,ATATAGATGCATAATACACACATCAGATAATTAACC [CACACA_site6871],8.64 ± 0.33
16,TTTTTTTTTTGATGTTGTACATATATATTATATATA [XGTACX_site6377],8.55 ± 0.41
17,TGCATACTTTTGTAAGTGCATAAAATCGTACCATGC,8.71 ± 0.11
18,GTTTTCTAGTGGGGGTGTACATATTTATATTTAATA [XGTACX_site8378],10.9 ± 0.34
19,ATATATATAAATATATGTACATAAATATATTTGTAA [XGTACX_site6715],8.47 ± 0.42
20,AACCAAATTTCACCATGTACATATTGATAAATATAT [XGTACX_site1374],8.7 ± 0.34
21,TTATTTTTATATTTTAATTTTAAAAAAATTTTAATT [CACACA_negctrl_site777],8.04 ± 0.46
22,CATATAATATAATTATGTACATATATAATAATATAC [XGTACX_site5278],8.47 ± 0.29
23,AAAATAAAATTAGTTGCATGCAACTTAAACAGAAAT [TGCATGCA_site860],10.3 ± 0.35

row,Sequence,gcPBM binding intensity (ln)
1,CACAAAAAGAAACACACACACATATATATATATATA [CACACA_site999],10.2 ± 0.22
2,GCATTGATCAAACATACACACATGGTTAATAAAAAT [CACACA_site2085],8.72 ± 0.55
3,GCATAAATTATCATAACATAAATATAAAAATATAAT [GTGCAC_negctrl_site55],8.36 ± 0.37
4,GTATTCTACAGACACATACACACATATATATATATA [CACACA_site3427],10.1 ± 0.22
5,TTAACCTTTATATAATACGTATCATCCTCATATATA [CACACA_negctrl_site86],8.95 ± 0.61
6,CATACCTTTTAATGTACACACATTTCTTTTTTGTTA [CACACA_site892],8.88 ± 0.28
7,ATATATTTCATTTTTGTACACACAACGTTGGAGGGT [CACACA_site8999],8.84 ± 0.39
8,TATATATTAAAAATAGTGCAAAATAATATATATATA [GTGCAC_site9716],9.845 ± 0.049
9,AAAACTTGTCAGAATGGACACACGAATTAAAGGCCT [CACACA_site1215],8.79 ± 0.52
10,AATCTTCTTAATTGTAGTACACAATTTATAAACAAA [XGTACX_site8706],8.61 ± 0.3
11,AAATATAATAACGAACGTACTTATTATAATTTGTAA [XGTACX_site2342],8.32 ± 0.25
12,TGGTAAATTTACCGTTGTACATTCATTTATAACATT [XGTACX_site8910],8.68 ± 0.42
13,ATATATATATATACATGTACATATATACATTATATT [XGTACX_site936],9.99 ± 0.45
14,ATATATATATATATATGTACTTATTTATTTATTTAT [XGTACX_site4645],10.2 ± 0.51
15,CATATTATTATTTTGGTGCATACTTATATATATTTT,8.75 ± 0.31
16,TATATATATTTATATGCATGTAATATATTTGTATTG [TGCATGCA_site323],8.71 ± 0.3
17,AAATTTATAAAGAACACACACATATATATATATATA [CACACA_site48],10.2 ± 0.27
18,ATACAAAAGGGGAATACACACACATATATATATATA [CACACA_site8694],10.1 ± 0.33
19,ATACTTTTATTTTTGGTGCATATATCATGTAGACGT,9.025 ± 0.035
20,ATCTAAACCTTTTGAGCACACATATATATATATATA [CACACA_site8526],9.86 ± 0.7
21,TGTTATATATGTAATTGTACACTTATACAAAATTAT [XGTACX_site6350],8.52 ± 0.22
22,ATTTAGAAAAATAAAACACACATATAGATGTAAATA [CACACA_site7853],8.57 ± 0.58
23,TTTTTTAAAATAATAGGTACACATAAAAAAAAAAAA [XGTACX_site2517],8.72 ± 0.67

row,Sequence,gcPBM binding intensity (ln)
1,AAAACAGACAAACACACACACACATATATATATATA [CACACA_site3393],10.1 ± 0.49
2,AAAAAAAAAAAAAACACACACACACCCAAATATATA [CACACA_site1169],8.71 ± 0.3
3,ATGCAAATGTGCATCACACACACTAATGGGTATGTA [CACACA_site2893],8.39 ± 0.38
4,TTAGGCAAGGCGGGGGGTACGTTTTTATATAATTAT [XGTACX_site8029],10.7 ± 0.18
5,ATATATATTATATATTGTACATATTATATTCATTAT [XGTACX_site1766],8.57 ± 0.3
6,TATTTATATTTATATACACACATACATATTTATATT [CACACA_site6535],8.41 ± 0.33
7,AGGATATATAAGTATACACACATATTTATATTTATA [CACACA_site6239],8.23 ± 0.42
8,ATATATATATATTGTACACACATTTATGCATATATA [CACACA_site5738],9.97 ± 0.3
9,TCCTTTTTTTTTTATGCACACACAATTATACATTCC [CACACA_site9287],9.06 ± 0.4
10,ATATAATAATAAGGCACACAAATTAAAATATAAAAA [CACACA_site3710],8.79 ± 0.35
11,ATATATATTATAAAATGTACAAATGTTATATAAAAT [XGTACX_site4750],8.85 ± 0.45
12,ATTTTGATAACCGTACGTACATATATATATATATAT [XGTACX_site6605],10.3 ± 0.35
13,TACAATTTTTTAAATGCACACAAAAGGAATAAATAA [CACACA_site8075],8.78 ± 0.16
14,GTTATACTCATATATACACACATATGTAAATATATA [CACACA_site5764],8.94 ± 0.58
15,AGTAGTCTGGAGAAGAGTACACAGTATCTGGTAGCT [XGTACX_site2042],8.48 ± 0.47
16,TTCTAATATTTTTGCACACTAAACAATAAATTTCCT [CACACA_site3944],8.885 ± 0.078
17,ATGTGTGTATACATCAATTATATATATATTATGTAT [GTGCAC_negctrl_site720],8.6 ± 0.33
18,TTATATAAATATAAGGTGCTGGGGTTTATTACATAT [GTGCAC_site9909],9.03 ± 0.54
19,TTAAAGGGAATGTATACACACGTTTCTCTATGTTAT [CACACA_site4793],8.59 ± 0.31
20,ATGAAGAAGTGTAAATGTACATTTTATGTAGAACAA [XGTACX_site6925],8.93 ± 0.48
21,GTGTAAAAATTAAAGTGTACACATATATATATATAT [XGTACX_site2251],10.2 ± 0.31
22,CAAGGAACCAGACACACACACATAAATGTATTTATA [CACACA_site6491],8.39 ± 0.48
23,ATTGAAAATTGTTGCACACATAATAATTAAATATAT [CACACA_site1857],8.37 ± 0.23

row,Sequence,gcPBM binding intensity (ln)
1,TAAATATATTTATACACACACACCAAAGCAATAGAT [CACACA_site7393],9.12 ± 0.35
2,TTTTAAAAAGATCATTAAAAAAAAAAAAAGAACAAA [CACACA_negctrl_site528],8.53 ± 0.41
3,TATTATATGTATTGCACACCTTCAACAACTACTTCT [CACACA_site655],9.03 ± 0.14
4,AATTAGATTTACTGAAGTACTTAATTTATTTTATTA [XGTACX_site3407],8.85 ± 0.34
5,AAGTTTTTTTCTTTTTTTCTCTCTTTTTTTTTTTTT [XGTACX_negctrl_site613],8.19 ± 0.51
6,TAAGAAAAATATATATGTACACATATATATATATAT [XGTACX_site8542],9.97 ± 0.57
7,TATTATTTTTTAAATTGTACAATAAATTATAAAAGG [XGTACX_site1162],8.41 ± 0.39
8,TATATAGAGAGATATGCACACTGTATGAATGCCCCC [CACACA_site5476],10.3 ± 0.38
9,GGTATACGCAAGTATACACACATATATATATATATA [CACACA_site3240],10.1 ± 0.47
10,TCAAAAATAAAGATCACACATATATATATATATATA [CACACA_site4381],10.2 ± 0.35
11,ATTAAAATCATATACACACCCATATATATATATATA [CACACA_site5050],10.1 ± 0.34
12,TATCGACATTTCATTTGTACATATATACATATATTT [XGTACX_site3346],8.64 ± 0.42
13,ATATAATATATATATTGTACATATATTTATAAGCAT [XGTACX_site3726],8.38 ± 0.19
14,TTTTCCAGTAAATATTTTTTTATAATATTTATATAT [CACACA_negctrl_site387],8.3 ± 0.4
15,TTTTAAATATGCCATACACACTACTATATAATAAAT [CACACA_site5119],8.58 ± 0.34
16,AATTAAATTATAAGCACACACATATATATATATATA [CACACA_site3351],10.2 ± 0.32
17,AACATAAAAAAAATATGTACATATATAATATATATA [XGTACX_site3764],8.85 ± 0.23
18,TTATATATTTTTATGTGTACTTATATATATATATAT [XGTACX_site6211],10 ± 0.13
19,GGGGAAAAAAAAAAAGGAAAAAGAAAAAAAAAAAAA [GTGCAC_negctrl_site489],8.38 ± 0.39
20,TCTTTATATATATATATATGTGTGAATGTTAAGTAT [XGTACX_negctrl_site135],8.74 ± 0.33
